Assay outcomes from PubChem.
Only some compounds are listed: those with a hit (about 7.6% of all), similar ones and a draw of the others.
Cy5 interf NS3h: enhances or quenches Cy5 fluorescence in NS3h assay; Cy5-dT15 DNA with NS3h, fluorescence interference; actives lie on both sides; signal over control mean, under 1 quenches; fluorescence interference ratio at 100 µM; actives 6% (n = 16,000); AID 720488;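 active = compound fluorescence over control fluorescence at most 0.8, a quencher, or at least a set upper limit, an enhancer; inactive = ratio between 0.8 and the set upper limit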
NS3h inh CB: blocks HCV NS3 helicase binding to DNA | NS3h Cy5-dT15 DNA binding, fluorescence polarization | inhibition, % at 100 µM | actives 1.6% (n = 16,000);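 active = inhibition above the average over every tested compound plus 3 SD, cut at about 40% in these data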
Hits are given with their value; . = inactive.

SMILES | Cy5 interf NS3h | NS3h inh CB
COc1cc(/C=C2\SC(=S)N(C(C)C(=O)O)C2=O)ccc1O (configuration not stated) | . | .
O=C(Nc1ccc(OC(F)(F)F)cc1)c1cc2n(n1)C(C(F)(F)F)CC(c1cccs1)N2 (configuration not stated) | 0.71 | .
CCC(C)NC(=O)/C(=C\c1ccc(OC(C)=O)c(OC)c1)NC(C)=O (configuration not stated) | . | .
O=C1C(=Cc2cccc(Cl)c2)C(=O)c2ccccc21 | . | .
CCc1cc(C)cc(OCCOc2ccccc2/C=C2/SC(=S)N(C)C2=O)c1 | . | .
Cc1ccc(C(=O)N2CCN(c3ccc([N+](=O)[O-])cc3Cl)CC2C)o1 (configuration not stated) | . | .
O=C(COc1ccccc1Cl)Nc1c[nH]c(=O)[nH]c1=O | 1.3 | .
O=C(Nc1ccc(-c2nc3ccccc3s2)c(O)c1)c1ccc(-c2cccc([N+](=O)[O-])c2)o1 | 0.56 | .
Cc1ccc(/C=C(\C#N)c2nc3ccccc3s2)cc1 | . | .
COc1cccc(C=C2C(=O)c3ccccc3C2=O)c1 | . | .
CSc1ccc(S(=O)(=O)N(CC(=O)Nc2ccc(C)cc2)c2ccc(C)cc2)cc1 | 0.68 | .
Cc1ccccc1/C=C1/SC(=Nc2ccc(F)cc2)NC1=O | . | .
Cc1cc(/C=C2\C(=O)NC(=O)N(c3cccc(F)c3)C2=O)c(C)n1C | . | .
Oc1ccccc1-c1nc(-c2ccccc2)c(-c2cccs2)[nH]1 | . | .
COc1ccccc1OCC(=O)Nc1ccc(S(N)(=O)=O)cc1 | . | .
O=[N+]([O-])c1ccc(Nc2c(F)c(F)c(F)c(F)c2F)cc1 | . | .
O=C(Nc1ccc2oc(-c3cccnc3)nc2c1)c1ccncc1 | . | .
COc1cc(-c2noc(-c3ccc(Cl)cc3)n2)cc(OC)c1OC | . | .
CC(C)c1ccc(CNc2cc(N3CCN(C(=O)c4ccccc4F)CC3)ccc2[N+](=O)[O-])cc1 | . | .
Cc1ccc(-c2[nH]n3c(=O)cc(-c4ccc([N+](=O)[O-])cc4)nc3c2C)cc1 | 0.79 | .
COc1ccccc1NC(=O)c1ccc(CN(c2ccc(C)c(C)c2)S(C)(=O)=O)cc1 | . | .
NC(=O)C1CCN(C(=O)c2cccc(F)c2)CC1 | . | .
CCN1C(=O)/C(=C\c2cccc(OCCOc3cccc(OC)c3)c2)SC1=S | . | .
CN1CCN(C(=O)CCN2C(=O)/C(=C/c3cccs3)SC2=S)CC1 | 0.58 | .
CCOc1cc(OCC)cc(C(=O)Nc2cccc(C(F)(F)F)c2)c1 | 0.501 | .
SMILES | Cy5 interf NS3h | NS3h inh CB
CC(=O)Nc1cc(-c2ccc(Cl)cc2)[nH]n1 | 0.67 | .
CCc1ccccc1N1C(=O)/C(=C/c2cc(C)n(-c3cccnc3)c2C)C(=O)NC1=S | 1.23 | .
Cc1c(Cl)cccc1NC1CS(=O)(=O)CC1O (configuration not stated) | . | .
CC(C)(CO)NC(=O)COc1ccc(Cl)cc1Cl | . | .
Cc1ccc(-c2cc3nc(C)c(Cl)c(=O)n3[nH]2)cc1 | 0.77 | .
O=C(Nc1ccc(-c2cnc(-c3ccc(NC(=O)c4ccccc4Cl)cc3)nc2)cc1)c1ccccc1Cl | 0.72 | .
O=Cc1ccc(/C=C2/SC(=S)N(Cc3ccccc3)C2=O)cc1 | 0.72 | .
CN(C)c1ccc(C2C(=C(O)c3ccccc3)C(=O)C(=O)N2c2cccnc2)cc1 (configuration not stated) | . | .
COC(=O)c1ccccc1NC(=O)Cn1cnc([N+](=O)[O-])n1 | 0.69 | .
O=C(Cc1ccccc1)Nc1ccc(-c2nc3ccccc3s2)c(O)c1 | 1.2 | .
Cc1ccc(/C=C/C(=O)Nc2cccc(Cl)c2Cl)o1 | . | .
Cc1ccc(N(Cc2ccc(C(=O)Nc3cccc(Br)c3)cc2)S(C)(=O)=O)cc1C | . | .
CC(C)=C1C(=O)NN(c2cccc(Br)c2)C1=O | . | .
O=c1c2ccccc2nc(-c2ccccc2)n1/N=C\c1cccs1 | . | .
Cc1cc(/C=C2\C(=O)NC(=O)N(c3ccccc3)C2=O)c(C)n1-c1cccc([N+](=O)[O-])c1 | . | .
CC(N=C(NS(=O)(=O)c1ccccc1)c1ccccc1)C(=O)O (configuration not stated) | . | .
O=C(Oc1ccc(-c2nc3ccccc3[nH]2)cc1)c1ccc(Cl)cc1 | . | .
CCCCCNC(=O)c1ccc(C(=O)NCCCCC)cc1 | . | .
COc1cccc(/C=C2/SC(=S)N(CC(=O)O)C2=O)c1O | . | .
CCOc1ccc(N(CC(=O)Nc2ccccc2OCC)S(=O)(=O)c2ccc(SC)cc2)cc1 | . | .
O=C(Nc1ccc(N2CCOCC2)cc1)c1cccc(Cl)c1Cl | 0.67 | .
O=C1C(=O)N(c2cccc(Br)c2)C(c2ccc([N+](=O)[O-])cc2)C1=C(O)c1ccccc1 (configuration not stated) | . | .
CCOc1c(C)cc2[nH]c(=S)[nH]c2c1C | . | .
Cc1ccc2nsnc2c1NC(=O)c1ccc(-c2cccc(Cl)c2)o1 | . | .
N#Cc1ccccc1OCC(=O)N/N=C\C=C\c1ccc([N+](=O)[O-])cc1 | 0.58 | .
SMILES | Cy5 interf NS3h | NS3h inh CB
COC(=O)c1ccccc1NC(=O)c1cc(Br)ccc1OC | . | .
C=CCSC1=C(C#N)C2(CCCCC2)C(C#N)C(=O)N1 (configuration not stated) | . | .
CN(C)c1ccc(/C=C2\C(=O)c3cccc([N+](=O)[O-])c3C2=O)cc1 | . | 49
CCN1C(=O)/C(=C\c2ccc(N(C)C)cc2)SC1=S | 1.2 | .
COc1ccccc1NC(=O)c1c(O)c2ccccc2[nH]c1=O | . | .
CCN1C(=O)/C(=C\c2cn(-c3ccccc3)nc2-c2ccc(Br)cc2)SC1=S | . | .
COc1cc(/C=C2\C(=O)NC(=O)N(c3ccc(C)cc3)C2=O)ccc1OCc1ccc([N+](=O)[O-])cc1 | . | .
O=C1OC(c2sc3ccccc3c2Cl)=N/C1=C/c1ccccc1F | . | .
O=C(CCN1C(=O)c2ccccc2C1=O)Nc1ccc(I)cc1 | . | .
O=c1oc(-c2cccs2)nc2sc3c(c12)CCCCC3 | . | .
O=C(Nc1ccccc1Cl)C1CN(S(=O)(=O)c2ccccc2)CCN1S(=O)(=O)c1ccccc1 (configuration not stated) | 1.4 | .
CCOC(=O)c1ccc(-c2ccc(C(=O)Nc3ccc(-c4nc5ccccc5s4)c(O)c3)o2)cc1 | . | .
CCC(C)c1ccc(OCCOc2ccc(C=C3C(=O)NC(=S)NC3=O)cc2OC)cc1 (configuration not stated) | . | .
O=c1oc(-c2ccccc2)nc2sc3c(c12)CCCC3 | 0.69 | .
C=CCN1C(=O)c2ccccc2C1(O)c1ccc(OC)cc1 (configuration not stated) | 0.74 | .
Cc1ccc(/C=c2/sc3nc(-c4ccccc4)nn3c2=O)cc1 | . | .
O=C(N/N=C\c1ccccn1)/C(=C\c1cccs1)NC(=O)c1ccccc1 | . | .
COc1ccc(N2C(=O)C3C4c5ccccc5C(C)(c5ccccc54)C3C2=O)cc1 (configuration not stated) | . | .
CC(C)(C)OC(=O)N1N=C(c2ccccc2)CC1(O)C(F)(F)F (configuration not stated) | . | .
COc1ccc(-c2cn3ccccc3n2)cc1Br | 0.79 | .
Cc1cc([N+](=O)[O-])ccc1-c1ccc(C(=O)Nc2ccc(-c3nc4ccccc4o3)c(O)c2)o1 | 0.61 | .
O=C1NN(c2ccccc2)C(=O)/C1=C/c1cccc(Br)c1 | . | .
Cc1ccccc1C(=O)Nc1cccc(NC(=O)c2ccc(Cl)c([N+](=O)[O-])c2)c1 | 0.71 | .
CC1CCN(Cc2c(O)ccc3ccccc23)CC1 | . | .
